For eight molecules, Percent Effect results are on record in ChEMBL document CHEMBL3988442, “University of Dundee, Small-Polar-MMV Screening Library” (2021).

Structures are written as SMILES. For some of these results: Measured potencies and affinities stand elsewhere.

Holding throughout (set-up): scale not given: direction of the effect not stated beside the values
In test [1] the target is Protein translocase subunit SecA (Escherichia coli (strain K12)) (UniProt P10408). The test is described as follows: Assay to Identify E. coli SecA ATPase Inhibitors. It counts as functional. The conditions noted are these: 30 µM.
Sequence of Protein translocase subunit SecA (Escherichia coli (strain K12)) (P10408 whole entry): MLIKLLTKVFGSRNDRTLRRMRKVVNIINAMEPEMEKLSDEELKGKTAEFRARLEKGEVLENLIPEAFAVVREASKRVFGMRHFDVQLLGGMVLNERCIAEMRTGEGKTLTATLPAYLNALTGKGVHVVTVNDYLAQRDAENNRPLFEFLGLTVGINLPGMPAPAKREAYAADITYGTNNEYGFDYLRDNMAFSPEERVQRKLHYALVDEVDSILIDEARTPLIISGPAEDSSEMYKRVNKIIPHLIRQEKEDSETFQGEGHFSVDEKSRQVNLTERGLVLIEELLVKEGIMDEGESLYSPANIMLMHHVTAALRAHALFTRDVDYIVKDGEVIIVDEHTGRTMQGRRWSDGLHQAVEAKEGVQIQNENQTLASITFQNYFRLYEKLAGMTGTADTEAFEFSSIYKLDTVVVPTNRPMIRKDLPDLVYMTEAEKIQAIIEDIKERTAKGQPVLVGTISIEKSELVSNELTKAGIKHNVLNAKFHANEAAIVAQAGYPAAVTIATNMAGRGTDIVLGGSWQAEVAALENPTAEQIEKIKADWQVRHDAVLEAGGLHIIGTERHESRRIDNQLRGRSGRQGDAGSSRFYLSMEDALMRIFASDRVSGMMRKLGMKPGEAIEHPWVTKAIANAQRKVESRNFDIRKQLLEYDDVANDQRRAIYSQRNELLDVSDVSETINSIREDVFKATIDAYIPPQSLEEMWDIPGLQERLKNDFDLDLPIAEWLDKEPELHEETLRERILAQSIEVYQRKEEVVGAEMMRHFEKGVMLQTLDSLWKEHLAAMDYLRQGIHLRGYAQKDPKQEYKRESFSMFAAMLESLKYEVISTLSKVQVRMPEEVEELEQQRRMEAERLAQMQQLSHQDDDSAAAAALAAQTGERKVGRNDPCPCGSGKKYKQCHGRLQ
Test [2] concerns the target T1, Ubiquitin-activating enzyme e1, putative (Leishmania donovani (strain BPK282A1)) (UniProt E9BSI1).
T1 sequence (whole entry): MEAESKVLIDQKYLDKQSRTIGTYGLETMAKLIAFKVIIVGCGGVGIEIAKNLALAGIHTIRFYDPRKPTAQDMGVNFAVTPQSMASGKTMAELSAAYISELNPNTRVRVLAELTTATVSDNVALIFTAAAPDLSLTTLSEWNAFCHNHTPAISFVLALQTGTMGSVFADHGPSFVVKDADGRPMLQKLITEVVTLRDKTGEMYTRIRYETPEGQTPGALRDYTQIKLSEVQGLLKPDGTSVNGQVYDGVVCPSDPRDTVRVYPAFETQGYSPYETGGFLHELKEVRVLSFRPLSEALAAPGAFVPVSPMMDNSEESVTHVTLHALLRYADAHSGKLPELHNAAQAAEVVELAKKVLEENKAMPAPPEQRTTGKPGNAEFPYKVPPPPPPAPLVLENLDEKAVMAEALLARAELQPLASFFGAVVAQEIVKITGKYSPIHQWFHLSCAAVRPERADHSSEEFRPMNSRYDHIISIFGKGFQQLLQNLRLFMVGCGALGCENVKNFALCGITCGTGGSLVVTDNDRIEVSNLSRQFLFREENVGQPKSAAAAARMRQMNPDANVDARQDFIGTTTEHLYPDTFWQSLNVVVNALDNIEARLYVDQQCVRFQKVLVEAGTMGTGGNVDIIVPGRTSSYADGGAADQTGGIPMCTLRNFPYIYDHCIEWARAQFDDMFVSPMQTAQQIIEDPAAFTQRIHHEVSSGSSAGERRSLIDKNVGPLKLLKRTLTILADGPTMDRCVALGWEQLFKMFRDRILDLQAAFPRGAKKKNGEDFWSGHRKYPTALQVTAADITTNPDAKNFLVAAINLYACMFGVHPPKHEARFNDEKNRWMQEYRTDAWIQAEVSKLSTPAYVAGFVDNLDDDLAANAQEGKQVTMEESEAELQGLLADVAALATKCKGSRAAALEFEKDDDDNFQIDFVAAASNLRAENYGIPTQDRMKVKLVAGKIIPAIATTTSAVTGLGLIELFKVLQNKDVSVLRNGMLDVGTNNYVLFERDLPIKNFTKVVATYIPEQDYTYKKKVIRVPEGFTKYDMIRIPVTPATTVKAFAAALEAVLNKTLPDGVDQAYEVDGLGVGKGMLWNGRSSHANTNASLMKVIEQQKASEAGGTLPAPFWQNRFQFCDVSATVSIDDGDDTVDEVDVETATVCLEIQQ
The test can be described thus: Leishmania donovani Ubiquitin Activating Enzyme (LdE1). The conditions noted are these: 30 µM. In kind it is functional.

For test [3], the target named is AMP-activated protein kinase, AMPK (Homo sapiens) (UniProt P54646+O43741+P54619+Q9UGJ0+Q9Y478+Q13131+Q9UGI9). The test is described as follows: AMP-dependent Kinase enzyme assay. An in vitro enzyme assay that detects ADP turnover that is directly proportional to AMPK activity. This uses naive AMPK that is activated during the assay with MK-8722. It counts as functional. To be noted: 30 µM.

For test [4], the target named is Sialic acid-binding Ig-like lectin 9 (Homo sapiens) (UniProt Q9Y336). The test can be described thus: Hs-Siglec9 ALPHAscreen SOP 20170721. To be noted: 10 µM.
Sequence of Sialic acid-binding Ig-like lectin 9 (Homo sapiens) (Q9Y336 whole entry): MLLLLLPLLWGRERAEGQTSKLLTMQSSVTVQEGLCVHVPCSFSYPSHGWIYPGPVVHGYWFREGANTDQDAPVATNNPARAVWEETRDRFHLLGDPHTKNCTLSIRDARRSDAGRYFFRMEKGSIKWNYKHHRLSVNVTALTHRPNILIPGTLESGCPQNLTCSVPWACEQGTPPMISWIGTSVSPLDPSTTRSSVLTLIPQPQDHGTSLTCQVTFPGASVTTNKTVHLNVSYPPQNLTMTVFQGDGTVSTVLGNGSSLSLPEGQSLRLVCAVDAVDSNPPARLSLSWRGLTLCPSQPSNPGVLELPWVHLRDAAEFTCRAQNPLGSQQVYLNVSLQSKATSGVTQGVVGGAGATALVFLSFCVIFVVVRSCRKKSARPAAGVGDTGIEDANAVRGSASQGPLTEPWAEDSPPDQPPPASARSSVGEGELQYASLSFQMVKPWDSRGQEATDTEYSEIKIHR
Test [5] deals with Trypanosoma cruzi. The test can be described thus: Trypanosoma cruzi phosphomannomutase and mannose-1-phosphate guanylyltransferase assay. It counts as functional. To be noted: 10 µM.
Test [6] has as its target T2, Arginase-2, mitochondrial (Homo sapiens) (UniProt P78540).
T2 sequence (whole entry): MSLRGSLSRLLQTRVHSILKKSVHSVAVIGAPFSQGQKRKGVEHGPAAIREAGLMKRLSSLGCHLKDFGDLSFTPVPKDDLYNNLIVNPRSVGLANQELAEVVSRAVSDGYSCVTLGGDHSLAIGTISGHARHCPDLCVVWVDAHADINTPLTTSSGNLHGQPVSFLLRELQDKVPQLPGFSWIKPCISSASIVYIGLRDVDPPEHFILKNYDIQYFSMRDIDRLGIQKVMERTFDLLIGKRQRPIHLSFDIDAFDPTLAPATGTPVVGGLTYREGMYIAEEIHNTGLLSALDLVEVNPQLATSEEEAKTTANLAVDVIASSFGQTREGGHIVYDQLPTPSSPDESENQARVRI
The test can be described thus: in vitro enzyme assay to detect the production of urea directly proportional to the activity of Arginase II. Also: in the data most compounds retested in dose-response had high values. The conditions noted are these: 33.3 µM. In kind it is functional.

The target of test [7] is T3, Proteasome subunit beta (Trypanosoma cruzi) (UniProt O96673).
T3 sequence (whole entry): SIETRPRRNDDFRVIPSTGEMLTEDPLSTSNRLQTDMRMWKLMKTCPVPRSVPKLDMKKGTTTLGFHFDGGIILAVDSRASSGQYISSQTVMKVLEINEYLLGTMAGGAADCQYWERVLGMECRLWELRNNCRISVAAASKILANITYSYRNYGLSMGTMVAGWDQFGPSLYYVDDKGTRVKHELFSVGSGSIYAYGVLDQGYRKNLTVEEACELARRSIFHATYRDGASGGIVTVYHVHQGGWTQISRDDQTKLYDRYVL
The test can be described thus: Trypanosoma cruzi proteasome chymotrypsin-like activity (TcProtChymo) assay. Also: in the data most compounds retested in dose-response had high values. It counts as functional. To be noted: 9.37 µM.

Test [8] is filed under the species Homo sapiens. The test is described as follows: To identify inhibition of the IFN signalling (Jak-Stat) pathway via expression of an eGFP reporter gene under the control of an IFN-stimulated response element (ISRE) containing MxA promoter. It counts as functional. The conditions noted are these: 30 µM.
Test [9] concerns the target T4, Tyrosyl-tRNA synthetase, putative (Trypanosoma cruzi (strain CL Brener)) (UniProt Q4DSP6).
T4 sequence (whole entry): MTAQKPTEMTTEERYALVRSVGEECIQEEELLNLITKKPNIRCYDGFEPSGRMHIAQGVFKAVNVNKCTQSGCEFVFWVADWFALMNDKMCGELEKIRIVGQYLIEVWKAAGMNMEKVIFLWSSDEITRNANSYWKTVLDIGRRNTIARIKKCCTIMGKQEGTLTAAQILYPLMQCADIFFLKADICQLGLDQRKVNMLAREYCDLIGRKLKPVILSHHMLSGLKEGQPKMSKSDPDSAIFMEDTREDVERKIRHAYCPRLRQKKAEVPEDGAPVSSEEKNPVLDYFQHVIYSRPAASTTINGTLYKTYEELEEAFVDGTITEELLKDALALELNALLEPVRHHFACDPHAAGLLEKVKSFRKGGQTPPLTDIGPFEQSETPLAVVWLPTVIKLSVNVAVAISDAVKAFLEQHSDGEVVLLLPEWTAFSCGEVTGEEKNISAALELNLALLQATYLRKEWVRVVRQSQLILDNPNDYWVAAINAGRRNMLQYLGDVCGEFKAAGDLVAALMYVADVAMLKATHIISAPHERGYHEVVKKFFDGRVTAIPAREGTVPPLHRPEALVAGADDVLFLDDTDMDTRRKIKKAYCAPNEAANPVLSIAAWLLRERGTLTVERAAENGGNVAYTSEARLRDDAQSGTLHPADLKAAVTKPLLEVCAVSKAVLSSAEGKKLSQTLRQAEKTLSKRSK
The test is described as follows: Trypanosoma cruzi tyrosyl tRNA synthetase (TcYRS) _High Tyrosine SOP. Also: in the data most compounds retested in dose-response had high values. It counts as functional. To be noted: 30 µM.

Test [10] deals with T4, Tyrosyl-tRNA synthetase, putative (Trypanosoma cruzi (strain CL Brener)). The test is described as follows: Trypanosoma cruzi tyrosyl tRNA synthetase (TcYRS) SOP. It counts as functional. To be noted: 30 µM.
In test [11] the target is Chromo domain-containing protein 1 (Saccharomyces cerevisiae (strain ATCC 204508 / S288c) (Baker's yeast)) (UniProt P32657). The test can be described thus: ScCHD-1 Enzyme Inhibition Assay. Also: in the data most compounds retested in dose-response had high values. It counts as functional. To be noted: 30 µM.
Sequence of Chromo domain-containing protein 1 (Saccharomyces cerevisiae (strain ATCC 204508 / S288c) (Baker's yeast)) (P32657 whole entry, the tested form may be a part): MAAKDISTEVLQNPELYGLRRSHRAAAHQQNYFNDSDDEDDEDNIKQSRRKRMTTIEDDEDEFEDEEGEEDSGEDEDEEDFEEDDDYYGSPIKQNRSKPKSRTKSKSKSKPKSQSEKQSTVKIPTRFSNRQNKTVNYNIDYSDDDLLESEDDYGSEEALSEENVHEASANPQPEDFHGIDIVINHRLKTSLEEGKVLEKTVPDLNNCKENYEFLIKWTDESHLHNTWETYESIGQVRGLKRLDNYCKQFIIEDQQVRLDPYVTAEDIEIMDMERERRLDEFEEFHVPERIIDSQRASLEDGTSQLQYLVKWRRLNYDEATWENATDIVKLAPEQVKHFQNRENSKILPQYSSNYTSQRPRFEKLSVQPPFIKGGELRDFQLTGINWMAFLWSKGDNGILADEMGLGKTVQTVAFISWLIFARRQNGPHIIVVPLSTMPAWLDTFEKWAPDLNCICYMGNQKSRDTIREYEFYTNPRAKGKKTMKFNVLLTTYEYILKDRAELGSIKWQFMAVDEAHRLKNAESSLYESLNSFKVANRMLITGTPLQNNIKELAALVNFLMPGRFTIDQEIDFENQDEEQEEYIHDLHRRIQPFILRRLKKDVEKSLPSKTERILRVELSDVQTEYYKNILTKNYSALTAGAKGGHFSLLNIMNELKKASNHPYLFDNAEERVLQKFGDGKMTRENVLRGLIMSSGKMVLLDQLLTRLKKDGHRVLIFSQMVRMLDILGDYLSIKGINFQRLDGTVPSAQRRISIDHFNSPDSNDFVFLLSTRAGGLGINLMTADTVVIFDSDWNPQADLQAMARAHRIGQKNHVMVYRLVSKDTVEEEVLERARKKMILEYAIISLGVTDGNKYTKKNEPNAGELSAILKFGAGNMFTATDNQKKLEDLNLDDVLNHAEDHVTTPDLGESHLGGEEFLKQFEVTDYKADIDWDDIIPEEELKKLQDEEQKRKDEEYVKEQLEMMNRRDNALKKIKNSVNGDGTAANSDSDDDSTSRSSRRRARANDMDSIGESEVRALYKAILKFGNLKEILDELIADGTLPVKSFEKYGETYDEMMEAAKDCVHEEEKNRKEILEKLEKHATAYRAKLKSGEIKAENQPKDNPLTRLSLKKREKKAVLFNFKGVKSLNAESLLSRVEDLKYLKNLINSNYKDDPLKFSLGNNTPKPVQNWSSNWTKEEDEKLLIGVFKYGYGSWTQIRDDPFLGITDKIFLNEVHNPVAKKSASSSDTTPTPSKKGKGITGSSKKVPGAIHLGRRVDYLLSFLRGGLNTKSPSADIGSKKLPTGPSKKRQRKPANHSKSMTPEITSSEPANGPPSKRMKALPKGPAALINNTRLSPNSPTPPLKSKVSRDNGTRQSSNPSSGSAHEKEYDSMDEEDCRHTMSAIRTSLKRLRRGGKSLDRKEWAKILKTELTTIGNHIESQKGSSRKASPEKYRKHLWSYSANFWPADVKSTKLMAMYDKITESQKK

As for `Cc1noc(C)c1CN1CCc2nn(C(C)C)c(=O)cc2C1`, the Percent Effect in test [1] was -9.42%; in test [2], 13.2%; in test [3] it was -66%; in test [4], 20.3%; in test [5] it was 9.8%; in test [6], 5.04%. Moreover, the Percent Effect is 12.9% in test [7]; -9.45% in test [8]; 5.42% in test [9]; 16.1% in [10]; -9.78% in test [11].
With `c1ccc2oc(CCCN3CCOC(Cn4cccn4)C3)nc2c1` (stereo not drawn), the Percent Effect in test [1] was -3.85%; in [2], 5.2%; in test [3] it was 0.772%; in [4], 0.668%; in test [5], 6.56%; in test [6], -3.16%. For the same molecule, the Percent Effect came to 0.889% in test [7]; 7.24% in test [8]; 0% in [9]; 7.06% in test [10]; 5.28% in test [11].
With `NC(=O)CSCC(=O)N1CCc2cc(Cl)cc(Cl)c2C1`, the Percent Effect in test [1] is -5.75%; in test [2], 15.6%; in test [3] it was 4.28%; in test [4], 36.8%; in test [5] it was 6.98%; in [6] it was -57.9%. Further, the Percent Effect was 9.15% in test [7]; -7.69% in test [8]; 3.23% in [9]; 8.64% in [10]; -8.22% in test [11].
As to `O=C1NCC[C@]12CN(Cc1ccoc1)C[C@H]2c1ccccc1`, the Percent Effect in test [1] is 4.22%; in [2], 15.6%; in [3], 11.9%; in test [4], -15.6%; in test [5] it was -8.38%; in [6], 1.94%. The Percent Effect in [7] is 13.8%; in test [8] it was 11%; in [9] it was 4.23%; in test [10] it was 6.41%; in test [11], -8.29%.
Turning to `O=C(CCc1ccccc1F)NS(=O)(=O)c1ccc2c(c1)OCCCO2`, the Percent Effect in [1] is -6.43%; in [2], 11.4%; in [3], 2.28%; in test [4], 1.9%; in test [5] it was -0.923%; in test [6], -4.95%. The Percent Effect is 9.09% in test [7]; 6.8% in test [8]; 2.08% in test [9]; 12.7% in test [10]; -20.4% in test [11].
`Cc1nnc(N2CCCC3(CN(Cc4ccc(C)s4)CCO3)C2)o1` (stereo not drawn): the Percent Effect is 0.137% in test [1]; 5.48% in test [2]; -2.15% in test [3]; 8.14% in test [4]; 3.97% in test [5]; -5.19% in test [6]. The Percent Effect in test [7] was 13.1%; in [8], -2.59%; in [9], 2.08%; in [10], 6.17%; in [11], -3.69%.
Take `CN(C)C(CNC(=O)NCCc1cccc(O)c1)c1ccco1` (stereo not drawn): the Percent Effect in test [1] is -1.55%; in test [2], 5.41%; in test [3], 0.167%; in test [4], 22.4%; in [5], 3.81%; in test [6], 6.7%. For the same molecule, the Percent Effect is 13% in test [7]; -1.66% in test [8]; 0% in [9]; 6.17% in [10]; -9.98% in test [11].
As for `COc1cnc(C2(O)CCN(C(=O)c3cccnc3)CC2)c(OC)n1`, the Percent Effect in [1] is -4.3%; in [2], 4.05%; in [3] it was 11.7%; in test [4] it was 7.31%; in test [5], -1.78%; in [6], -0.696%. For the same molecule, the Percent Effect is -0.156% in test [7]; -1.41% in test [8]; 5.38% in [9]; 6.49% in test [10]; -4.19% in test [11].
